Data on 40 compounds can be found in PubChem BioAssay (NCATS).

Inconclusive results are not listed. Unmarked numbers belong to inactive results. Active and inactive are the calls of the source. Calls come from the whole dose curve; as a rule, active = well fitted inhibition curve with a large enough effect; inconclusive = small, poorly fitted or top-dose-only effect; inactive = flat fitted curve, though single readings scatter.
% is set by controls: 0 for no effect and ±100 for the full control effect.

This experiment relates to MCC-26. The experiment can be described thus: qHTS assay to identify novel small-molecules to repurpose for Merkel cell carcinoma treatment (AID 1296009). Note: nearly all actives have a fitted effect of over 60% in size. Conditions: MCC and control cell lines, CellTiter-Glo viability, 72 h; series mostly up to 46 µM; activity change, negative = cytotoxicity: at the top concentration. The text has this: MCC is a rare and aggressive neuroendocrine skin cancer with limited treatment options. Approximately 80% of MCCs have the Merkel cell polyomavirus (MCPyV) DNA integrated into the host genome (virus-positive: VP-MCC) and viral oncogenes drive oncogenesis. The remaining MCCs are virus-negative (VN-MCC) and are caused by UV mutagenesis. To identify novel treatments for VP-MCC and/or VN-MCC we screened three VP-MCC cell lines (WAGA, MKL-1, MKL-2), three VN-MCC cell lines (MCC-13, MCC-26, UISO), and four immortalized, non-transformed control cell lines (HaCaT, HEK293T, CRL7250, NIH-3T3) against ~2,400 compounds in the NCGC Pharmaceutical Collection (NPC) and ~1,900 compounds in the Mechanism Interrogation PlatE (MiPE). Using cell viability as a readout (CellTiter-Glo assay) we found both overlapping and distinct drugs that can be repurposed for the treatment of VP-MCC and VN-MCC.
A high-throughput screen was conducted in 1536-well white flat bottom plates (Corning) on a Kalypsys robotic system. Cell lines WAGA, MKL-1, MKL-2, MCC-13, MCC-26, UISO, HaCaT, HEK293T, CRL7250, and NIH-3T3 were screened against 2 small molecule annotated drug libraries NPC and MIPE in dose response (8 and 11 pt. respectively) measuring cell viability after 72 hours of incubation. […] A 1,536 pintool (Kalypsys) was used to transfer 23 nL of compound in DMSO to the 1,536-well assay plates. After 72 hr incubation at 37 degree celsius, 2.5 uL of CellTiter-Glo (Promega) was dispensed into each well using a BiorapTR. Plates were incubated at room temperature for 10 min, transferred to a ViewLux (PerkinElmer) and the luminescence was recorded using an exposure time of 2 seconds. Relative luminescence units (RLUs) were normalized to in-plate controls (no cells as a positive (cytotoxicity) control, DMSO as negative control) and the normalized data was processed using NCATS in-house software.
Background: qHTS replaces the single test concentration by a dilution series.
`COP(=S)(OC)Oc1ccc(SC)c(C)c1`: the “activity change, negative = cytotoxicity” value is 16.4%.
As for `Cc1ncsc1CCCl`, the “activity change, negative = cytotoxicity” value was 9.35%.
On the same count and under the same terms, the value for `CC1(C)C(C=C(Cl)Cl)C1C(=O)OC(C#N)c1cccc(Oc2ccccc2)c1` (stereo not given) was 5.01%; that for `CCCCCCCCCC(=O)O[C@H]1CC[C@H]2[C@@H]3CCC4=CC(=O)CC[C@@H]4[C@H]3CC[C@]12C` was 3%; that for `C[C@H]1[C@@H]2Cc3ccc(O)cc3[C@@]1(C)CCN2C` was -1.12% [at 231 µM].
As for `C=CCC1([C@H](C)CCC)C(=O)NC(=O)NC1=O`, the “activity change, negative = cytotoxicity” value is -2.03% [at 92.7 µM].
On the same count and under the same terms, the value for `CN1CCC(O)(c2ccc(F)cc2)C(C(=O)c2ccc(F)cc2)C1` (stereo not given) was 5.83%; that for `O=C1c2ccccc2C(=O)C1C(=O)C(c1ccccc1)c1ccccc1` was 6.6%.
For `CC(C)c1cccc(C(C)C)c1O`, the Potency result is “inactive”.
Turning to `CCN[C@H](C)Cc1cccc(C(F)(F)F)c1`, the “activity change, negative = cytotoxicity” value was -3.72% [at 92.7 µM].
As for `C[N+]1(CCF)[C@@H]2CC[C@H]1CC(OC(=O)C(O)(c1ccccc1)c1ccccc1)C2` (stereo not given in full), the “activity change, negative = cytotoxicity” value is 4.71%.
On the same count and under the same terms, with `CC(C)C[C@H](CN)CC(=O)O` the figure was 4.83%; with `NC(=O)CS(=O)C(c1ccccc1)c1ccccc1` (stereo not given), 10.7%; with `ClCCN1CCCC1`, 3.78%.
Still for that read-out and setting: the value for `COC(=O)[C@@H](N)CCCN/C(N)=N/[N+](=O)[O-]` was -4.21%; that for `CCCOC(=O)c1cncn1C(C)c1ccccc1` (stereo not given) was 5.71%.
Same read-out and setting: with `O=c1[nH]c2ccccc2n1C1CCNCC1` the figure was -7.06%.
Regarding `CCCN(CCC)C(=O)Cc1c(-c2ccc(Cl)cc2)nc2ccc(Cl)cn12`, the “activity change, negative = cytotoxicity” value is 9.85%.
Regarding `C[C@]12Cc3cn[nH]c3C[C@@H]1CC[C@@H]1[C@@H]2CC[C@@]2(C)[C@H]1CC[C@]2(C)O`, the “activity change, negative = cytotoxicity” value is -14.3%.
On the same count and under the same terms, the value for `Nc1ccc([As](=O)(O)O)cc1` was 12.7%.
Turning to `CN1C(=O)COc2c(C(=O)NC3CN4CCC3CC4)cc(Cl)cc21` (stereo not given), the Potency entry was “inactive”.
As to `C[C@]12CCC(=O)C=C1CC[C@@H]1[C@@H]2CC[C@@]2(C)[C@H]1CC[C@]2(C)O`, the “activity change, negative = cytotoxicity” value was -8.01%.
Still for that read-out and setting: the value for `C=CCC1(C(C)CC)C(=O)NC(=O)NC1=O` (stereo not given) was -3.03%; that for `CC(=O)OCC1=C(C(=O)O)N2C(=O)[C@@H](N)[C@H]2SC1` was -2.35% [at 16.1 µM].
The same measure, in the same setting: the value for `Clc1ccc(C(c2ccc(Cl)cc2)C(Cl)(Cl)Cl)cc1` was -2.15%.
Same read-out and setting: with `O=C(O)c1ccc(=O)[nH]c1` the figure was 8.9%; with `CCc1cc2c(s1)-n1c(C)nnc1CN=C2c1ccccc1Cl`, 5.44%; with `CN1CC[C@]23c4c5ccc(O)c4O[C@H]2[C@@H](O)C=C[C@H]3[C@H]1C5`, -15.5% [at 92.7 µM].
With `COc1cc(CC(C)N)cc(OC)c1OC` (stereo not given), the “activity change, negative = cytotoxicity” value is -14.9% [at 92.7 µM].
Same read-out and setting: the value for `Nc1ccccc1` was 4.28%; that for `Nc1nc(N)nc(NC2CC2)n1` was -15.1%.
On the same count and under the same terms, with `NCCc1ccc(O)cc1` the figure was 12.3%.
The same measure, in the same setting: the value for `C[C@]12CC[C@H]3[C@@H](CCC4=CC(=O)CC[C@@H]43)[C@@H]1CC[C@@H]2OC(=O)CCc1ccco1` was 14.9%.
Consider `CC(NC(C)(C)C)C(=O)c1cccc(Cl)c1` (stereo not given), for which the Potency result was “inactive”.
For the compound `CC(C)(C)NCC(O)c1ccccc1Cl` (stereo not given), the “activity change, negative = cytotoxicity” value is -9.3%.
Same read-out and setting: the value for `CCCCC/C=C\C/C=C\C/C=C\C/C=C\CCCC(=O)NCC(=O)O` was 9.83%; that for `CN(C)CCc1c[nH]c2cccc(OP(=O)(O)O)c12` was -9.66% [at 92.7 µM]; that for `CCC(C)C(C)(COC(N)=O)COC(N)=O` (stereo not given) was 5.66%.
Still for that read-out and setting: the value for `NC1=NC(=O)C(c2ccccc2)O1` (stereo not given) was 8.48%; that for `CC(C)(N)Cc1ccccc1Cl` was 4.47%.
